Our source for the Potency values is PubChem BioAssay (NCATS).

Results filed as inconclusive are left out. Where a call stands in place of a potency, no number is given. Active and inactive are the calls of the source. Calls come from the whole dose curve; as a rule, active = well fitted cell-killing curve with a large enough effect; inconclusive = small, poorly fitted or top-dose-only effect; inactive = flat fitted curve, though single readings scatter. Residues, ends and D or L forms follow the SMILES beside them. *: point of attachment. Cbz = O=C(OCc1ccccc1)*
Potency is the fitted concentration of half-maximal effect.

This test can be described thus: qHTS of pediatric cancer cell lines to identify multiple opportunities for drug repurposing: Primary screen for DAOY cells (AID 1347090). Note: nearly all actives have a fitted effect of over 55% in size. As to conditions: DAOY medulloblastoma viability, CellTiter-Glo luminescence, 48 h; series mostly up to 46 µM. From the text:
Drug repurposing or repositioning has been offered as a strategy for drug development in oncology programs. This approach has special potential for childhood cancers and other rare or orphan diseases, where the expected return on new drug development has been a disincentive to pharmaceuticals.
In this project we exploit the poly-pharmacology of drugs to discover new indications via phenotypic screening of a panel of 19 well-characterized cell lines derived from solid tumors seen in children and adolescents. The goal is to identify approved drugs with previously unrecognized anticancer properties that has the potential to reveal new mechanisms and biological processes involved in carcinogenesis or drug resistance. We employed a titration-based paradigm (quantitative high-throughput screening or qHTS), where all compounds were tested at multiple concentrations for their effect on cell viability. Concentration-response curves (CRCs) were derived directly from the primary screen, and both potency and efficacy values were used to identify compounds with robust bioactivity profiles. We screened the NIH Chemical Genomics Center (NCGC) Pharmaceutical Collection (NPC) and Mechanism Interrogation Plate (MIPE) small molecule collections of approved and investigational compounds against these cell lines; and measured metabolically active cells after 48 hours of compound treatment as a proxy for cell viability.
Assay Submitter: Nathalia J. Martinez, National Center for Advancing Translational Sciences, National Institutes of Health, Rockville, MD, USA; email: natalia.martinez@nih.gov
[1] Shen, M et al. Quantitative high-throughput phenotypic screening of pediatric cancer cell lines identifies multiple opportunities for drug repurposing. Oncotarget 2017 Dec 19;9(4):4758-4772. PMID 29435139.
The cells were obtained from University of North Carolina (UNC), Pediatric Preclinical Testing Program (PPT), and Coriell Institute (CI).
qHTS cell viability assay:
Cells were assayed in growth media at a density of 500-1,000 cells/well. Five microliters of cells were dispensed into 1,536-well, white, solid-bottom, TC-treated plates (Greiner Bio One) using a multidrop dispenser and incubated at 37 degrees C, 5% CO2, under a humidified atmosphere for 5 hours. Twenty-three nanoliters of compounds and controls (neutral control DMSO or positive control bortezomib at final concentration of 2.3 µM) were subsequently transferred by Kalypsys pintool. For primary screens, the MIPE collection was tested at 11-point dilutions (final concentrations range from 0.78 nM to 46 µM) and the NPC collection at 8-point dilutions (final concentrations range from 0.59 nM to 46 µM). Compounds tested in follow-up screens were assayed at 11-point dilutions. Cells were incubated for 48 hours, followed by addition of 3 uL of CellTiter-Glo (Promega). After a 15 min incubation at room temperature, samples were analyzed for luminescence intensity using a ViewLux High-throughput CCD imager equipped with clear filters.
Take `CN[C@@H]1C[C@H]2O[C@@](C)([C@H]1OC)n1c3ccccc3c3c4c(c5c6ccccc6n2c5c31)C(=O)N[C@H]4O`: the Potency was 469 nM (active).
As to `COc1cc(N2CCC(C(N)=O)CC2)ccc1Nc1nc(N)c(Cl)c(Nc2ccccc2S(=O)(=O)C(C)C)n1`, the Potency is 187 nM (active).
As to `CCn1c(=O)c2c(nc(C=Cc3ccc(OC)c(OC)c3)n2C)n(CC)c1=O`, the Potency result is “inactive”.
Regarding `C[C@H]1[C@@H](OC(=O)CCC(=O)O)O[C@@H]2O[C@@]3(C)CC[C@@H]4[C@H](C)CC[C@@H]1[C@@]24OO3`, the Potency is 11800 nM (active).
Consider `COc1cc(C)c(Sc2cnc(NC(=O)c3ccc(CNC(C)C(C)(C)C)cc3)s2)cc1C(=O)N1CCN(C(C)=O)CC1` (stereo not given), for which the Potency is 18700 nM (active).
In the case of `O=C(C=Cc1ccc(CN(CCO)CCc2c[nH]c3ccccc23)cc1)NO`, the Potency is 469 nM (active).
Regarding `COc1ccc2cc([S+]([O-])Cc3ncc(C)c(OC)c3C)nc2c1`, the Potency result is “inactive”.
`O=C(C[C@@H]1CC=CCCC(=O)O[C@H](c2ccccc2)CNC1=O)NCc1ccc(Cl)cc1`: the Potency entry is “inactive”.
Regarding `C[C@H](NC(=O)[C@@H](O)c1cc(F)cc(F)c1)C(=O)N[C@@H]1C(=O)N(C)c2ccccc2-c2ccccc21`, the Potency entry is “inactive”.
The result for `CCS(=O)(=O)Nc1ccc2[nH]c(O)c(C(=Nc3ccc(CN4CCCCC4)cc3)c3ccccc3)c2c1` reads 7430 nM (active); that for `O=[N+]([O-])c1cn2c(n1)OC[C@@H](OCc1ccc(OC(F)(F)F)cc1)C2`, “inactive”; that for `C[C@@H]1[C@H](C)CC[C@]2(C(=O)O)CC[C@]3(C)C(=CC[C@@H]4[C@@]5(C)C[C@@H](O)[C@H](O)[C@@](C)(CO)[C@H]5CC[C@]43C)[C@@H]12`, “inactive”.
As to `C[C@H]1C[C@H]2[C@@H]3CCC4=CC(=O)C=C[C@]4(C)[C@@H]3C(=O)C[C@]2(C)[C@@]1(O)C(=O)CO`, the Potency result is “inactive”.
For the compound `COc1cc(OC)c(NC(=O)Nc2cc(C)on2)cc1Cl`, the Potency entry was “inactive”.
Turning to `C=C(C)[C@@H]1CC[C@]2(C(=O)O)CC[C@]3(C)[C@H](CC[C@@H]4[C@@]5(C)CC[C@H](O)C(C)(C)[C@@H]5CC[C@]43C)[C@@H]12`, the Potency result is “inactive”.
The result for `C[C@H](NCc1ccc2c(c1)nc(NC(=O)c1ccc(-c3cn[nH]c3)s1)n2CCc1ccccc1)C(C)(C)C` reads 2960 nM (active); that for `CC(C)C[C@@H](C=O)NC(=O)[C@H](CC(C)C)NC(=O)[C@H](CC(C)C)NC(=O)OCc1ccccc1` (Cbz-Leu-Leu-Leu-aldehyde), 743 nM (active); that for `O=C(CCCCCCC(=O)Nc1cccnc1)NO`, 14800 nM (active).
For `CCC(C=C[C@@H]1OC(=O)C=C[C@H]1C)=C[C@H](C)CC=CC(C)=C[C@@H](C)C(=O)[C@@H](C)[C@H](O)[C@@H](C)CC(C)=CC(=O)O`, the Potency is 78.2 nM (active).
As for `CCc1cnn2c(NCc3ccc[n+]([O-])c3)cc(N3CCCC[C@@H]3CCO)nc12`, the Potency is 37.2 nM (active).
On to `C=C(C)[C@@H]1CC[C@]2(C)CC[C@]3(C)[C@H](CC[C@@H]4[C@@]5(C)CC[C@H](O)C(C)(C)[C@H]5CC[C@]43C)[C@@H]12`, for which the Potency result is “inactive”.
Turning to `C[C@]12C=CC(=O)N[C@@H]1CC[C@H]1[C@H]3CC[C@@H](C(=O)Nc4cc(C(F)(F)F)ccc4C(F)(F)F)[C@@]3(C)CC[C@@H]12`, the Potency result was “inactive”.
As for `CON=C(C(=O)N[C@@H]1C(=O)N2C(C(=O)O)=C(Cn3ccc(=N)n3CCO)CS[C@H]12)c1csc(N)n1`, the Potency result was “inactive”.
The result for `C=C1CCC2[C@](C)(CO)C(O)CC[C@]2(C)C1CC=C1C(=O)OCC1O` (stereo not given in full) reads “inactive”.
`CCc1ccc(C(=O)Nc2cc(CN3CCN(C)CC3)cc(C(F)(F)F)c2)cc1C#Cc1cnc2ccnn2c1`: the Potency is 23500 nM (active).
Consider `C[N+]1(C)[C@@H]2C[C@@H](OC(=O)C(O)(c3cccs3)c3cccs3)C[C@H]1[C@@H]1O[C@@H]12`, for which the Potency result is “inactive”.
Take `CC1=C(C(=O)Nc2cc3cn[nH]c3cc2F)C(c2ccc(Cl)cc2F)N=C(c2ccnc(Cl)c2)N1` (stereo not given): the Potency result is “inactive”.
`CS(=O)(=O)N1CCc2c(-c3cnc(N)nc3)nc(N3CCOCC3)nc21`: the Potency is 469 nM (active).
With `C=CCNC1=C2C[C@@H](C)C[C@H](OC)[C@@H](O)[C@@H](C)C=C(C)[C@H](OC(N)=O)[C@@H](OC)C=CC=C(C)C(=O)NC(=CC1=O)C2=O`, the Potency was 2960 nM (active).
Take `CC(=O)NC(CS)C(=O)O` (stereo not given): the Potency result was “inactive”.
The result for `C[C@@]12C[C@@]3(O)O[C@@H](O1)[C@]1(COC(=O)c4ccccc4)[C@@H]3C[C@@]12O[C@@H]1O[C@H](CO)[C@@H](O)[C@H](O)[C@@H]1O` reads “inactive”; that for `CC(C)(C)[N+]([O-])=Cc1ccc(S(=O)(=O)O)cc1S(=O)(=O)O`, “inactive”.
Take `Nc1nc(N)c2nc(-c3cccc(O)c3)c(-c3cccc(O)c3)nc2n1`: the Potency was 7430 nM (active).
As to `CC(=O)OCC(=O)[C@@]1(O)CC[C@H]2[C@@H]3CCC4=CC(=O)CC[C@]4(C)[C@@H]3C(=O)C[C@@]21C`, the Potency entry was “inactive”.
For the compound `CC(=O)SCC(Cc1ccccc1)C(=O)NCC(=O)OCc1ccccc1` (stereo not given), the Potency is 2350 nM (active).
With `CON=C(C(=O)N[C@@H]1C(=O)N2C(C(=O)O)=C(CSC(=O)c3ccco3)CS[C@H]12)c1csc(N)n1`, the Potency entry is “inactive”.
With `CC(=O)N[C@H]1[C@@H]([C@H](O)[C@H](O)CO)OC(C(=O)O)=C[C@@H]1N=C(N)N`, the Potency result was “inactive”.
Regarding `COc1cc2c(Nc3ccc(Cl)c(Cl)c3F)ncnc2cc1OCC1C[C@@H]2CN(C)C[C@H]2C1`, the Potency is 935 nM (active).
For `COC[C@H](NC(=O)c1cnc(C)s1)C(=O)N[C@@H](COC)C(=O)N[C@@H](Cc1ccccc1)C(=O)[C@@]1(C)CO1`, the Potency is 296 nM (active).
Take `C=C[C@@H]1CN2CCC1C[C@H]2[C@H](O)c1ccnc2ccc(OC)cc12` (stereo not given in full): the Potency entry is “inactive”.
